Measurements as given in PubChem BioAssay AID1159580 (chemical genetic matrix, 2015).
Several values for one entry are separate records, joined by “and”; a condition that tells them apart may be missing. Equal entries are not always repeated. The whole screen tested about 5,500 compounds, of which about 2,000 (36%) were called active. Another 18% or so got no clear call; they are omitted. No stated cut-off is given here; in the data, active means normalized growth mostly below about 0.91 (no sharp cut-off); inconclusive means no clear call, values can overlap the other calls; inactive means mostly above about 0.92. Some of the results follow.

Test: chemical genetic growth profiling, strain panel (AID 1159580);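 further: tested at 20 µM; growth read once vehicle control cultures reached saturation at 30 °C; 1 = growth at the plate median or of vehicle wells; lower values mean less growth of the strain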
Details: S. cerevisiae deletion strains, growth OD

Measured: normalized growth

CCN(CC)CCOC(=O)C1(C2CCCCC2)CCCCC1
inactive: locus YAL021C, strain ccr4, hits give low values 0.925 | locus YAL026C, strain drs2, hits give low values 0.97 | locus YAL030W, strain snc1, hits give low values 0.985 | locus YAL040C, strain CLN3, hits give low values 1.01 | locus YBL061C, strain skt5, hits give low values 0.99 | locus YBR009C, strain hhf1, hits give low values 0.97 | locus YBR021W, strain FUR4, hits give low values 0.862 | locus YBR023C, strain chs3, hits give low values 0.972 | locus YBR171W, strain sec66, hits give low values 0.987 | locus YBR229C, strain ROT2, hits give low values 1.01 | locus YBR231C, strain swc5, hits give low values 0.998 | locus YBR279W, strain paf1, hits give low values 0.973 | locus YCL011C, strain gbp2, hits give low values 0.928 | locus YCL016C, strain dcc1, hits give low values 0.95 | locus YCL029C, strain bik1, hits give low values 0.99 | locus YCL061C, strain MRC1 (second series), hits give low values 0.998 | locus YCL069W, strain vba3, hits give low values 0.996 | locus YCR088W, strain abp1, hits give low values 0.988 | locus YDL005C, strain med2, hits give low values 0.985 | locus YDL035C, strain GPR1, hits give low values 1.02 | locus YDL040C, strain nat1, hits give low values 0.99 | locus YDL074C, strain BRE1, hits give low values 0.965 | locus YDL101C, strain DUN1, hits give low values 0.998 | locus YDL134C, strain PPH21, hits give low values 1.02 | locus YDL185W, strain tfp1, hits give low values 1 | locus YDL192W, strain arf1, hits give low values 0.985 | locus YDR001C, strain nth1, hits give low values 0.979 | locus YDR069C, strain doa4, hits give low values 0.983 | locus YDR101C, strain arx1, hits give low values 0.995 | locus YDR137W, strain rgp1, hits give low values 1.08 | locus YDR150W, strain NUM1, hits give low values 1.01 and 0.995 | locus YDR159W, strain sac3, hits give low values 0.945 | locus YDR162C, strain NBP2, hits give low values 1.01 | locus YDR195W, strain ref2 0.994 | locus YDR297W, strain sur2, hits give low values 0.99 | locus YDR318W, strain mcm21, hits give low values 0.972 | locus YDR334W, strain swr1, hits give low values 0.98 | locus YDR335W, strain msn5, hits give low values 0.981 | locus YDR363W, strain ESC2, hits give low values 0.971 | locus YDR388W, hits give low values 0.982 | locus YDR392W, strain spt3, hits give low values 0.875 | locus YDR502C, strain sam2, hits give low values 0.956 | locus YEL003W, strain gim4, hits give low values 0.987 | locus YEL037C, strain rad23, hits give low values 0.983 | locus YEL061C, strain CIN8 (second series), hits give low values 0.978 | locus YEL061C, strain CIN8, hits give low values 1 | locus YER002W, strain NOP16, hits give low values 1.02 | locus YER015W, strain faa2, hits give low values 0.944 | locus YER016W, strain bim1, hits give low values 0.969 | locus YER110C, hits give low values 0.988 | locus YER111C, strain swi4, hits give low values 0.993 | locus YER155C, strain BEM2 (second series), hits give low values 0.976 | locus YER155C, strain BEM2, hits give low values 1.01 | locus YER167W, strain BCK2, hits give low values 1.01 | locus YFR010W, strain ubp6, hits give low values 0.972 | locus YGL078C, strain dbp3, hits give low values 0.983 | locus YGL086W, strain mad1, hits give low values 0.971 | locus YGL167C, strain pmr1, hits give low values 0.985 | locus YGL173C, strain kem1, hits give low values 1 | locus YGL227W, strain vid30, hits give low values 0.974 | locus YGL240W, strain doc1, hits give low values 0.984 | locus YGL248W, strain PDE1, hits give low values 0.991 | locus YGL253W, strain hxk2, hits give low values 0.985 | locus YGR078C, strain PAC10, hits give low values 0.972 and 1.05 | locus YGR135W, strain pre9, hits give low values 0.921 | locus YGR252W, strain gcn5, hits give low values 0.889 | locus YHR013C, strain ard1, hits give low values 0.944 | locus YHR027C, strain rpn1, hits give low values 0.968 | locus YHR030C, strain SLT2, hits give low values 1 and 1.05 | locus YHR079C, strain IRE1 (second series), hits give low values 0.982 | locus YHR079C, strain IRE1, hits give low values 1.02 | locus YHR094C, strain hxt1, hits give low values 0.992 | locus YHR129C, strain ARP1, hits give low values 1 | locus YHR142W, strain chs7, hits give low values 0.987 | locus YHR200W, strain rpn10, hits give low values 0.986 | locus YIL066C, strain RNR3, hits give low values 1.01 | locus YIL073C, strain SPO22, hits give low values 0.997 | locus YIL125W, strain kgd1, hits give low values 0.99 | locus YIR030C, strain dcg1, hits give low values 0.997 | locus YJL092W, strain hpr5, hits give low values 0.969 | locus YJL095W, strain BCK1 (second series), hits give low values 0.978 | locus YJL095W, strain BCK1, hits give low values 0.929 and 1.04 | locus YJL115W, strain asf1, hits give low values 0.983 | locus YJL129C, strain trk1, hits give low values 0.98 | locus YJL134W, strain LCB3, hits give low values 1.01 | locus YJL154C, strain vps35, hits give low values 0.982 | locus YJL164C, strain tpk1, hits give low values 0.951 | locus YJL166W, strain qcr8, hits give low values 1 | locus YJL168C, strain set2, hits give low values 0.981 | locus YJL187C, strain SWE1 (second series), hits give low values 0.974 | locus YJR043C, strain POL32, hits give low values 1.06 | locus YJR066W, strain TOR1, hits give low values 0.951 | locus YJR075W, strain HOC1, hits give low values 0.952 and 0.974 | locus YKL009W, strain mrt4, hits give low values 0.971 | locus YKL068W, hits give low values 0.992 | locus YKL085W, strain MDH1 (second series), hits give low values 0.963 | locus YKL085W, strain MDH1, hits give low values 0.963 | locus YKL160W, strain elf1, hits give low values 1.01 | locus YKR001C, strain vps1, hits give low values 1 | locus YKR026C, strain gcn3, hits give low values 0.982 | locus YKR091W, strain srl3, hits give low values 0.978 | locus YLL001W, strain dnm1, hits give low values 0.998 | locus YLL026W, hits give low values 0.997 | locus YLL041C, strain sdh2, hits give low values 0.987 | locus YLR027C, strain aat2, hits give low values 0.994 | locus YLR039C, strain RIC1, hits give low values 1.3 | locus YLR058C, strain SHM2, hits give low values 0.985 | locus YLR102C, strain apc9, hits give low values 0.987 | locus YLR113W, strain HOG1, hits give low values 1.05 | locus YLR221C, strain rsa3, hits give low values 0.952 | locus YLR258W, strain gsy2, hits give low values 0.955 | locus YLR262C, strain YPT6 (second series), hits give low values 1.04 | locus YLR262C, strain YPT6, hits give low values 1.25 | locus YLR268W, strain sec22, hits give low values 0.965 | locus YLR320W, strain mms22, hits give low values 0.93 | locus YLR330W, strain CHS5, hits give low values 0.999 | locus YLR342W, strain FKS1 (second series), hits give low values 0.905 | locus YLR342W, strain FKS1, hits give low values 0.983 | locus YLR357W, strain rsc2, hits give low values 0.965 | locus YLR370C, strain arc18, hits give low values 0.979 | locus YLR371W, strain rom2, hits give low values 0.973 | locus YLR384C, strain iki3, hits give low values 0.993 | locus YLR418C, strain cdc73, hits give low values 0.847 | locus YML016C, strain PPZ1, hits give low values 0.997 | locus YML032C, strain rad52, hits give low values 0.966 | locus YML120C, strain ndi1, hits give low values 0.985 | locus YML124C, strain tub3, hits give low values 0.984 | locus YMR058W, strain fet3, hits give low values 0.983 | locus YMR078C, strain ctf18, hits give low values 0.978 | locus YMR125W, strain sto1, hits give low values 0.946 | locus YMR129W, hits give low values 0.972 | locus YMR205C, strain PFK2, hits give low values 0.985 | locus YMR223W, strain ubp8, hits give low values 0.932 | locus YMR231W, strain pep5, hits give low values 0.985 | locus YMR263W, strain SAP30, hits give low values 0.984 and 1 | locus YMR307W, strain GAS1, hits give low values 1.23 and 1.02 | locus YNL067W, strain RPL9B, hits give low values 0.979 | locus YNL071W, strain lat1, hits give low values 0.951 | locus YNL128W, strain TEP1, hits give low values 1.02 | locus YNL153C, strain GIM3, hits give low values 0.966 and 0.991 | locus YNL175C, strain NOP13, hits give low values 1.02 | locus YNL183C, strain NPR1, hits give low values 0.995 | locus YNL197C, strain WHI3, hits give low values 1.06 | locus YNL209W, strain ssb2, hits give low values 0.947 | locus YNL224C, strain SQS1, hits give low values 1.01 | locus YNL233W, strain BNI4, hits give low values 0.962 | locus YNL248C, strain rpa49, hits give low values 0.948 | locus YNL250W, strain rad50, hits give low values 0.979 | locus YNL271C, strain bni1, hits give low values 0.973 | locus YNL298W, strain CLA4, hits give low values 1 | locus YNL307C, strain MCK1, hits give low values 0.968 | locus YNL322C, strain KRE1 (second series), hits give low values 0.979 | locus YNR049C, strain mso1, hits give low values 0.979 | locus YNR052C, strain pop2, hits give low values 0.961 | locus YOL012C, strain htz1 0.807 | locus YOL147C, strain pex11, hits give low values 0.99 | locus YOR001W, strain rrp6, hits give low values 1.01 | locus YOR061W, strain CKA2, hits give low values 1 | locus YOR069W, strain VPS5, hits give low values 0.994 | locus YOR070C, strain gyp1, hits give low values 0.968 | locus YOR080W, strain dia2, hits give low values 0.982 | locus YOR083W, strain WHI5 (second series), hits give low values 1.02 | locus YOR083W, strain WHI5, hits give low values 0.965 | locus YOR106W, strain vam3, hits give low values 1 | locus YOR136W, strain idh2, hits give low values 0.998 | locus YOR144C, strain elg1, hits give low values 0.997 | locus YOR184W, strain ser1, hits give low values 0.992 | locus YOR231W, strain MKK1, hits give low values 1.04 | locus YOR265W, strain rbl2, hits give low values 0.991 | locus YOR270C, strain vph1, hits give low values 0.85 | locus YOR290C, strain snf2, hits give low values 0.939 | locus YOR316C, strain cot1, hits give low values 0.992 | locus YPL051W, strain arl3, hits give low values 0.984 | locus YPL055C, strain LGE1, hits give low values 0.986 | locus YPL078C, strain atp4, hits give low values 1.01 | locus YPL106C, strain sse1, hits give low values 0.939 | locus YPL240C, strain hsp82, hits give low values 0.984 | locus YPL241C, strain CIN2, hits give low values 0.998 | locus YPL256C, strain CLN2, hits give low values 1.05 | locus YPR119W, strain clb2, hits give low values 0.99 | locus YPR141C, strain kar3, hits give low values 0.993 | locus YPR163C, strain tif3, hits give low values 0.988 | locus YPR167C, strain met16, hits give low values 0.983 | strain wtn01, hits give low values 0.957
active: locus YAL013W, strain DEP1, hits give low values 0.892
